From ChEMBL document CHEMBL1857833, “Screening and optimization of specific chemical series against human African Trypanosomiasis (HAT)”
Screen size: about 4,400 compounds; about 390 (8.9%) showed an effect of 50% or more. The full list was thinned out, with strong results kept by preference.

What follows are compounds tested on Trypanosoma brucei (assay: DNDI: Inhibition of Human African Trypanosomiasis, SBRI 427, in vitro at 2 ug.mL-1).
Assay type: functional

SMILES | % inhibition [%]
Cc1ccc(Oc2ncccc2/C(=N/O)NCc2cccnc2)c2c1CCC2 | 6
O/N=C(/c1ccnc(Oc2cccc(F)c2)c1)N1CCCCCC1 | 3
O/N=C(\NCc1ccccc1F)c1ccc(Oc2ccc(Cl)cc2)nc1 | -6
CSc1ccc(Oc2cc(/C(=N/O)NC3CCCCC3)ccn2)cc1 | 21
Fc1ccc(-c2nc(CNCc3ccccc3C(F)(F)F)co2)cc1 | 18
CC(C)(C)COc1ncccc1/C(=N/O)N1CCCC1 | 0
O/N=C(\NCc1ccncc1)c1ccc(Oc2cccc(F)c2)nc1 | 50
COc1cc(-c2nc(CNC(C)c3cccc4ccccc34)co2)cc(OC)c1OC (stereo not drawn) | -4
CCOc1ccccc1-c1nc(CN2CCCCCC2)co1 | 7
Cc1ccc(/C(=N/O)NCC(C)(C)C)c(Oc2cc(Cl)ccc2Cl)n1 | 100
CC1CCc2ccccc2N1/C(=N\O)c1cccnc1OCC(C)(C)C (stereo not drawn) | 84
CC(C)c1ccc(N/C(=N\O)c2cccnc2OCC(C)(C)C)cc1 | 14
COc1ccccc1CN/C(=N\O)c1cccnc1Oc1cccc2ccccc12 | 0
FC(F)(F)c1ccc(-c2nc(CNc3ccc(Oc4ccccc4)cc3)co2)cc1 | 4
CSCCN/C(=N\O)c1ccc(C)nc1Oc1cccc(F)c1 | 12
Cc1cc(Oc2ccc(/C(=N/O)N3CCCC3C)cn2)cc(C(C)C)c1 (stereo not drawn) | 93
COc1ccc(Oc2ncccc2/C(=N/O)NCC2CCCO2)cc1 (stereo not drawn) | -15
Cc1ccc(/C(=N/O)NCc2ccccc2)c(OCc2ccccn2)n1 | 13
CCCc1nccn1Cc1coc(-c2ccc(Cl)cc2Cl)n1 | 50
CCOc1cccc(-c2nc(CNCCN3CCOCC3)co2)c1 | -2
O/N=C(\NCc1cc(F)ccc1F)c1ccc(Oc2ccc(Cl)cc2)nc1 | -8
COc1ccccc1CN/C(=N\O)c1ccc(C)nc1Oc1cc(Cl)ccc1Cl | 100
COCCN/C(=N\O)c1cccnc1Oc1ccc(C(C)C)cc1 | 97

SMILES | % inhibition [%]
Cc1ccc(/C(=N/O)NCc2ccccn2)c(OCc2cccc(F)c2)n1 | -1
O/N=C(\NCc1c(F)cccc1F)c1cccnc1OC1CCC1 | 10
COc1cccc(-c2nc(CN(C)CCc3ccccc3)co2)c1 | 1
CCc1nc(C)cn1Cc1coc(-c2cccc(OC)c2)n1 | -9
CN(Cc1coc(-c2cccc3ccccc23)n1)C(C)(C)C | 7
N/C(=N\O)c1ccc(Oc2cccc3c2CCCC3)nc1 | 19
CCOc1ccccc1-c1nc(CN(CC)C2CCN(Cc3ccccc3)C2)co1 (stereo not drawn) | -5
CC(C)COc1ncccc1/C(=N/O)NC1CCc2ccccc21 (stereo not drawn) | -11
CC1CCC(N/C(=N\O)c2cccnc2OCC(C)(C)C)CC1 (stereo not drawn) | 5
CCCCN(CCC#N)Cc1coc(-c2ccc(C(C)(C)C)cc2)n1 | 3
CCn1nccc1NCc1coc(-c2ccc(F)cc2)n1 | -5
CC1CCC(N/C(=N\O)c2cccnc2Oc2ccc(F)cc2Cl)CC1 (stereo not drawn) | 95
N#CCCN(Cc1coc(-c2ccc(Br)cc2)n1)CC1CCCO1 (stereo not drawn) | 11
CSc1ccc(Oc2cc(/C(=N/O)NC3CCc4ccccc43)ccn2)cc1 (stereo not drawn) | 9
Cc1nccn1/C(=N\O)c1cccnc1Oc1ccccc1 | 10
C=COCCCNCc1coc(-c2ccc(OC)cc2)n1 | -2
COC[C@H]1CCCN1Cc1coc(-c2ccc(O)cc2)n1 | 16
O/N=C(\NCc1ccccn1)c1ccnc(Oc2cccc(F)c2)c1 | -2
COc1cccc(-c2nc(CN3CCN(c4ccccn4)CC3)co2)c1 | -9
CC(C)CN/C(=N\O)c1ccc(Oc2ccc3ccccc3c2)nc1 | 2
c1ccc2c(-c3nc(CN4CCC(N5CCCC5)CC4)co3)cccc2c1 | 35
COc1cccc(N2CCN(Cc3coc(-c4ccc(F)cc4)n3)CC2)c1 | -1
CSc1ccccc1Oc1ncccc1/C(=N/O)N1CCCCC1 | 8

SMILES | % inhibition [%]
O/N=C(/c1ccc(Oc2cc(Cl)ccc2Cl)nc1)N1CCN(C2CCCC2)CC1 | 22
NCCc1cn(Cc2coc(-c3ccccc3Br)n2)cn1 | -5
Cc1cc(N)nn1Cc1coc(-c2cccc3ccccc23)n1 | 25
CSc1ccccc1Oc1ncccc1/C(=N/O)NC1CCCC1 | 99
Cc1cccc(Oc2ncccc2/C(=N/O)NC2CCC(C)CC2)c1C (stereo not drawn) | 20
COc1ccccc1CN/C(=N\O)c1cccnc1Oc1ccc(C(C)C)cc1 | -4
CCC(C)(C)N/C(=N\O)c1ccc(Oc2ccc(F)cc2)nc1 | 27
O/N=C(\NC1CCCCC1)c1ccnc(Oc2cccc3c2CCCC3)c1 | 99
Brc1ccc(-c2nc(CNC3CCN(Cc4ccccc4)CC3)co2)cc1 | 58
CSc1ccccc1Oc1ncccc1/C(=N/O)NCC1CC1 | 99
Cc1ccc(/C(=N/O)n2ccnc2)c(OCc2ccccn2)n1 | 16
Cc1cccc(Oc2nc(C)ccc2/C(=N/O)NCc2ccccc2)c1 | 6
CCC(C)(C)N/C(=N\O)c1ccc(Oc2ccc3oc4ccccc4c3c2)nc1 | 97
CC(C)(C)c1ccc(-c2nc(Cn3nc(N)cc3-c3ccccc3)co2)cc1 | 9
CCOc1ccccc1CN/C(=N\O)c1ccc(C)nc1Oc1ccc(C)cc1 | 67
Cc1ccc(/C(=N/O)n2nc(C)cc2C)c(Oc2ccc3ccccc3c2)n1 | 6
CC(CCc1ccccc1)NCc1coc(-c2ccc(F)cc2)n1 (stereo not drawn) | 17
CC1CCCN1/C(=N\O)c1ccc(Oc2ccc3oc4ccccc4c3c2)nc1 (stereo not drawn) | -6
COc1ccc(Oc2nc(C)ccc2/C(=N/O)N(C)Cc2cccnc2)cc1 | -3
Cc1cc(C)cc(Oc2ccc(/C(=N/O)NCC3CCCCC3)cn2)c1 | 21
CC(C)c1ccc(Oc2ncccc2/C(=N/O)N2CCC=N2)cc1 | -4
O/N=C(/c1ccnc(Oc2cccc3c2CCCC3)c1)N1CCSCC1 | 91
